Counter-ions that a name gives are not always drawn.
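Note: breast cancer cell viability read out with the CCK-8 kit after co-treatment of each compound with the ferroptosis inducer RSL3.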

This test has as its system MDA-MB-231. The experiment in a line: relative cell viability, compound + RSL3, vs DMSO (fraction of DMSO control); higher = less growth inhibition. As to conditions: 72 h.
For the compound `COc1ccc(-c2coc3cc(OC)ccc3c2=O)cc1` [4',7-Dimethoxyisoflavone] + COC(=O)c1ccc([C@H]2c3[nH]c4ccccc4c3C[C@H](C(=O)OC)N2C(=O)CCl)cc1 [RSL3], the relative cell viability came to 0.36.
To `Cn1c2cc([S+](C)[O-])sc2c2cnn(Cc3cccc(N)c3)c(=O)c21` (centres undefined) + COC(=O)c1ccc([C@H]2c3[nH]c4ccccc4c3C[C@H](C(=O)OC)N2C(=O)CCl)cc1 [RSL3] belongs 0.677.
The value for `CCCCCCS(=O)(=O)NC(=O)c1ccc(CSCc2ccc(-c3ccccc3)cc2)cc1` + COC(=O)c1ccc([C@H]2c3[nH]c4ccccc4c3C[C@H](C(=O)OC)N2C(=O)CCl)cc1 [RSL3] was 0.676.
The value for `C[C@]12C=CC(=O)N[C@@H]1CC[C@@H]1[C@@H]2CC[C@]2(C)[C@@H](C(=O)Nc3cc(C(F)(F)F)ccc3C(F)(F)F)CC[C@@H]12` [Dutasteride] + COC(=O)c1ccc([C@H]2c3[nH]c4ccccc4c3C[C@H](C(=O)OC)N2C(=O)CCl)cc1 [RSL3] was 0.427; that for `CCOC(=O)C(C)(C)Oc1ccc(Cl)cc1` [Clofibrate] + COC(=O)c1ccc([C@H]2c3[nH]c4ccccc4c3C[C@H](C(=O)OC)N2C(=O)CCl)cc1 [RSL3] was 0.619.
As for `CC[C@H](C)C(=O)O[C@H]1C[C@@H](C)C=C2C=C[C@H](C)[C@H](CC[C@@H]3C[C@@H](O)CC(=O)O3)[C@H]21` [Lovastatin] + COC(=O)c1ccc([C@H]2c3[nH]c4ccccc4c3C[C@H](C(=O)OC)N2C(=O)CCl)cc1 [RSL3], the relative cell viability came out at 0.491.
The value for `CC(C)[C@H](N=C(NS(=O)(=O)c1ccc(Cl)cc1)N1C[C@H](c2ccccc2)C(c2ccc(Cl)cc2)=N1)C(N)=O` + COC(=O)c1ccc([C@H]2c3[nH]c4ccccc4c3C[C@H](C(=O)OC)N2C(=O)CCl)cc1 [RSL3] was 0.45.
To `O=C(O)CCn1c2c(c3ccccc31)C[C@H](NS(=O)(=O)c1ccc(F)cc1)CC2` [Ramatroban] + COC(=O)c1ccc([C@H]2c3[nH]c4ccccc4c3C[C@H](C(=O)OC)N2C(=O)CCl)cc1 [RSL3] belongs 0.554; to `CN(C)C(=O)Nc1cccc(-c2ccc(N(C)C)cc2)c1` [Atglistatin] + COC(=O)c1ccc([C@H]2c3[nH]c4ccccc4c3C[C@H](C(=O)OC)N2C(=O)CCl)cc1 [RSL3], 0.562.
`CC(C)c1onc(-c2c(Cl)cccc2Cl)c1COc1ccc(/C=C/c2cccc(C(=O)O)c2)c(Cl)c1` + COC(=O)c1ccc([C@H]2c3[nH]c4ccccc4c3C[C@H](C(=O)OC)N2C(=O)CCl)cc1 [RSL3]: the relative cell viability is 0.699.
The value for `C[C@H](CCC(=O)O)[C@H]1CC[C@H]2[C@@H]3CC[C@@H]4C[C@H](O)CC[C@]4(C)[C@H]3CC[C@]12C` [Lithocholic acid] + COC(=O)c1ccc([C@H]2c3[nH]c4ccccc4c3C[C@H](C(=O)OC)N2C(=O)CCl)cc1 [RSL3] was 0.649.
The value for `CC(C)(Oc1ccc(CCNC(=O)c2ccc(Cl)cc2)cc1)C(=O)O` [Bezafibrate] + COC(=O)c1ccc([C@H]2c3[nH]c4ccccc4c3C[C@H](C(=O)OC)N2C(=O)CCl)cc1 [RSL3] was 0.518.
`O=C(O)c1cccnc1Nc1cccc(C(F)(F)F)c1` [Niflumic acid] + COC(=O)c1ccc([C@H]2c3[nH]c4ccccc4c3C[C@H](C(=O)OC)N2C(=O)CCl)cc1 [RSL3]: the relative cell viability turned out to be 0.53.
Turning to `O=C(O)c1ccnc(N2CC(O)(c3ccc(OCc4c(-c5c(Cl)cccc5Cl)noc4C4CC4)cc3Cl)C2)c1` [Cilofexor] + COC(=O)c1ccc([C@H]2c3[nH]c4ccccc4c3C[C@H](C(=O)OC)N2C(=O)CCl)cc1 [RSL3], the relative cell viability stood at 0.568.
Consider `CC(C)(C)N1C(=O)C(Nc2ccc(N3CCCCC3)cc2)=C(c2ccccc2)S1(=O)=O` + COC(=O)c1ccc([C@H]2c3[nH]c4ccccc4c3C[C@H](C(=O)OC)N2C(=O)CCl)cc1 [RSL3], for which the relative cell viability was determined as 0.69.
To `O=C(CCCCCCCC(=O)NCCO)NCCO` [Adelmidrol] + COC(=O)c1ccc([C@H]2c3[nH]c4ccccc4c3C[C@H](C(=O)OC)N2C(=O)CCl)cc1 [RSL3] belongs 0.651; to `O=C1c2cc(CO)cc(O)c2C(=O)c2c(O[C@@H]3O[C@H](CO)[C@@H](O)[C@H](O)[C@H]3O)cccc21` [Aloe-emodin-8-O-beta-D-glucopyranoside] + COC(=O)c1ccc([C@H]2c3[nH]c4ccccc4c3C[C@H](C(=O)OC)N2C(=O)CCl)cc1 [RSL3], 0.544.
In the case of `CC(C)(Oc1ccc(C(=O)c2ccc(Cl)cc2)cc1)C(=O)O` [Choline Fenofibrate] + COC(=O)c1ccc([C@H]2c3[nH]c4ccccc4c3C[C@H](C(=O)OC)N2C(=O)CCl)cc1 [RSL3], the relative cell viability is 0.692.
The value for `Cc1ccc(C)c(OCCCC(C)(C)C(=O)O)c1` [Gemfibrozil] + COC(=O)c1ccc([C@H]2c3[nH]c4ccccc4c3C[C@H](C(=O)OC)N2C(=O)CCl)cc1 [RSL3] was 0.523.
With `O=C1c2cccc(O)c2C(=O)c2c(O)cccc21` [Antrapurol] + COC(=O)c1ccc([C@H]2c3[nH]c4ccccc4c3C[C@H](C(=O)OC)N2C(=O)CCl)cc1 [RSL3], the relative cell viability stood at 0.537.
To `CC(=O)N1CCN(c2ccc(OCC3COC(Cn4ccnc4)(c4ccc(Cl)cc4Cl)O3)cc2)CC1` (centres undefined) [Ketoconazole] + COC(=O)c1ccc([C@H]2c3[nH]c4ccccc4c3C[C@H](C(=O)OC)N2C(=O)CCl)cc1 [RSL3] belongs 0.488.
To `CC(c1cc2ccccc2s1)N(O)C(N)=O` (centres undefined) [Zileuton] + COC(=O)c1ccc([C@H]2c3[nH]c4ccccc4c3C[C@H](C(=O)OC)N2C(=O)CCl)cc1 [RSL3] belongs 0.633.
The value for `COc1cc(N2CCN(C)CC2)ccc1Nc1ncc2c(n1)N(C1CCC1)C(=O)N(c1c(C)cccc1C)C2` + COC(=O)c1ccc([C@H]2c3[nH]c4ccccc4c3C[C@H](C(=O)OC)N2C(=O)CCl)cc1 [RSL3] was 0.747; that for `COc1ccc2c(=O)c(-c3ccccc3)coc2c1` [7-Methoxyisoflavone] + COC(=O)c1ccc([C@H]2c3[nH]c4ccccc4c3C[C@H](C(=O)OC)N2C(=O)CCl)cc1 [RSL3] was 0.419.
For `N=C(N)NC(=N)NCCc1ccccc1` [Phenformin hydrochloride] + COC(=O)c1ccc([C@H]2c3[nH]c4ccccc4c3C[C@H](C(=O)OC)N2C(=O)CCl)cc1 [RSL3], the relative cell viability worked out at 0.543.
On to `COc1ccc(-c2cc(=O)c3c(O)c(OC)c(OC)c(OC)c3o2)cc1OC` + COC(=O)c1ccc([C@H]2c3[nH]c4ccccc4c3C[C@H](C(=O)OC)N2C(=O)CCl)cc1 [RSL3], for which the relative cell viability came out at 0.501.
To `NC(CO)C(=O)O` (racemic) [DL-Serine] + COC(=O)c1ccc([C@H]2c3[nH]c4ccccc4c3C[C@H](C(=O)OC)N2C(=O)CCl)cc1 [RSL3] belongs 0.594; to `CCC(CC)CC1(C(=O)Nc2ccccc2SC(=O)C(C)C)CCCCC1` [Dalcetrapib] + COC(=O)c1ccc([C@H]2c3[nH]c4ccccc4c3C[C@H](C(=O)OC)N2C(=O)CCl)cc1 [RSL3], 0.684.
With `COc1ccc(/C=C/c2cc(O)cc(O[C@@H]3O[C@H](CO)[C@@H](O)[C@H](O)[C@H]3O)c2)cc1` [Deoxyrhapontin] + COC(=O)c1ccc([C@H]2c3[nH]c4ccccc4c3C[C@H](C(=O)OC)N2C(=O)CCl)cc1 [RSL3], the relative cell viability is 0.693.
The value for `CC(C)(C)c1ccc(-c2nc3ccccc3[nH]2)cc1` + COC(=O)c1ccc([C@H]2c3[nH]c4ccccc4c3C[C@H](C(=O)OC)N2C(=O)CCl)cc1 [RSL3] was 0.399; that for `O=P(O)(O)OC(CO)CO` [β-Glycerol phosphate disodium salt pentahydrate] + COC(=O)c1ccc([C@H]2c3[nH]c4ccccc4c3C[C@H](C(=O)OC)N2C(=O)CCl)cc1 [RSL3] was 0.56; that for `C=C(C)[C@@H]1CC[C@]2(C)CC[C@]3(C)[C@H](CC[C@@H]4[C@@]5(C)CCC(=O)C(C)(C)[C@@H]5CC[C@]43C)[C@@H]12` + COC(=O)c1ccc([C@H]2c3[nH]c4ccccc4c3C[C@H](C(=O)OC)N2C(=O)CCl)cc1 [RSL3] was 0.688.
To `C[N+](C)(C)CC(O)CC(=O)[O-]` (stereo not drawn) [L(-)-Carnitine] + COC(=O)c1ccc([C@H]2c3[nH]c4ccccc4c3C[C@H](C(=O)OC)N2C(=O)CCl)cc1 [RSL3] belongs 0.523; to `O=C(O)CCCc1cc2cc(Cl)ccc2n1S(=O)(=O)c1ccc2ncsc2c1` [Lanifibranor] + COC(=O)c1ccc([C@H]2c3[nH]c4ccccc4c3C[C@H](C(=O)OC)N2C(=O)CCl)cc1 [RSL3], 0.786.
On to `COc1cc(C(C)=O)ccc1O` [Acetovanillone] + COC(=O)c1ccc([C@H]2c3[nH]c4ccccc4c3C[C@H](C(=O)OC)N2C(=O)CCl)cc1 [RSL3], for which the relative cell viability came to 0.594.
To `O=C1/C(=C/c2cccs2)CC/C1=C\c1cccs1` + COC(=O)c1ccc([C@H]2c3[nH]c4ccccc4c3C[C@H](C(=O)OC)N2C(=O)CCl)cc1 [RSL3] belongs 0.49; to `O=S(=O)(Nc1ccc(C(O)(C(F)(F)F)C(F)(F)F)cc1)c1cccs1` + COC(=O)c1ccc([C@H]2c3[nH]c4ccccc4c3C[C@H](C(=O)OC)N2C(=O)CCl)cc1 [RSL3], 0.63.
The value for `C[C@H](CCCC(C)(C)O)[C@H]1CC[C@H]2[C@@H]3CC=C4C[C@@H](O)CC[C@]4(C)[C@H]3CC[C@]12C` [25-Hydroxycholesterol] + COC(=O)c1ccc([C@H]2c3[nH]c4ccccc4c3C[C@H](C(=O)OC)N2C(=O)CCl)cc1 [RSL3] was 0.649; that for `CC(C)(Oc1ccc(C2CC2(Cl)Cl)cc1)C(=O)O` (centres undefined) [Ciprofibrate] + COC(=O)c1ccc([C@H]2c3[nH]c4ccccc4c3C[C@H](C(=O)OC)N2C(=O)CCl)cc1 [RSL3] was 0.706.

The values above are taken from the supplement of paper PMC9492666.
